JMJD2A Tudor – qHTS Assay for Inhibitors of JMJD2A-Tudor Domain. Lysine-specific demethylase 4A (Homo sapiens), O75164. AlphaScreen JMJD2A-Tudor / H3K4me3 peptide binding. Potency, µM (doses to about 114 µM), for inactives: top-dose activity change, negative = inhibition, actives largely listed as inhibitors. actives 4.4% (n = 390,000); further: on the % scale 0 is the no-effect control and ±100 the full control effect; nearly all actives have a fitted effect of over 50% in size
L3MBTL1 block – qHTS Assay for the Inhibitors of L3MBTL1; AlphaScreen L3MBTL1–H3K9me1 peptide binding; Potency, µM (highest dose often 57.1 µM), for inactives: at the top dose activity, negative = inhibition, usual class: inhibitors; actives 0.66% (n = 230,000); AID 485360, 2010; further: on the % scale 0 is the no-effect control and ±100 the full control effect; nearly all actives have a fitted effect of over 60% in size
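First, the protein-peptide complex forms for 30 min at room temperature (L3MBTL1 50 nM, biotinylated H3K9me1 peptide 75 nM). Next, compounds are pin-transferred and incubated 30 min. Finally, AlphaScreen beads are added and read after 30 min.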
HP1b chromo inh – HTS for Inhibitors of HP1-beta Chromodomain Interactions with Methylated Histone Tails | Chromobox protein homolog 1 (Homo sapiens), P83916 | AlphaScreen HP1-beta / biotin-H3K9me3 peptide binding | Potency, µM (titrated, usually from 114 µM), inactives show top-dose activity change, negative = inhibition, actives largely listed as inhibitors | actives 0.56% (n = 390,000); further: nearly all actives have a fitted effect of over 70% in size
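HP1-beta protein (50 nM final) preincubated 30 min at room temperature with biotinylated H3(1-18)K9me3 peptide (50 nM) in PBS pH 7.4, 0.01% Tween-20, then compound added for 30 min. AlphaScreen streptavidin donor/nickel chelate acceptor beads (10 ug/mL final), 30 min dark, luminescence read.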
G9a inh – qHTS Assay for Inhibitors of Histone Lysine Methyltransferase G9a | Histone-lysine N-methyltransferase EHMT2 (Homo sapiens), Q96KQ7 | G9a H3K9 monomethylation, AlphaScreen, 2 h | Potency, µM (top dose mostly 102 µM), for the others: at the highest dose activity, negative = inhibition, hits mostly inhibitors | actives 8.8% (n = 350,000) | AID 504332, 2011; further: on the % scale 0 is the no-effect control and ±100 the full control effect; nearly all actives have a fitted effect of over 75% in size
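Signal arises when biotinylated H3K9 peptide, once monomethylated, bridges streptavidin donor and antibody-captured acceptor beads. Enzyme at 20 nM was preincubated 15 min with test compounds; peptide 500 nM and SAM 20 uM then reacted for 2 h.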
BAZ2B block – qHTS Assay for Inhibitors of BAZ2B; AID 504333, 2011; actives 4.4% (n = 360,000); Potency, µM (titrated, usually from 114 µM), for the others: top-dose activity change, negative = inhibition, actives largely listed as inhibitors; AlphaScreen BAZ2B-H3K14Ac peptide displacement; Bromodomain adjacent to zinc finger domain protein 2B (Homo sapiens), Q9UIF8; further: on the % scale 0 is the no-effect control and ±100 the full control effect; nearly all actives have a fitted effect of over 60% in size
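Protein-peptide AlphaScreen: BAZ2B 50 nM, b-H3K14Ac 50 nM, 1x PBS pH 7.4 + 0.01% Tween-20. Preincubation 30 min RT; cpd 30 min RT (top 110 uM); beads 20 min RT, light-protected.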
Starred values were filed as active, the others as inactive; [ ] = remark or other dose. Only some compounds are listed: those with a hit (about 11% of all), similar ones and a draw of the others. The call rests on the fitted dose curve; in most records, active means well fitted inhibition curve with a large enough effect; inconclusive means small, poorly fitted or top-dose-only effect; inactive means no such curve, though single readings can be large or run the other way. Potency means the concentration at half of the fitted maximal effect.

Results for CN(C)c1ccc(-c2sc(Nc3ccccc3)n[n+]2-c2ccc(F)cc2)cc1 ?
JMJD2A Tudor: inconclusive; L3MBTL1 block: 60%; HP1b chromo inh: 1%; BAZ2B block: 10%

Results for Cc1cc(O)c(/C=N/c2ccccn2)c(=O)o1 ?
JMJD2A Tudor: 79µM*; L3MBTL1 block: inconclusive; HP1b chromo inh: 19%; G9a inh: 14µM*; BAZ2B block: inconclusive

What do the screens show for `CC1Nc2ccc(C(=O)NC3CCCCC3)cc2NC1=O` (stereo unspecified)?
JMJD2A Tudor: 0%; HP1b chromo inh: 42%; G9a inh: 35µM*; BAZ2B block: -17%

Results for COc1ccc(CN2CCN(CC3CC3)CC2CCO)cc1C (stereo unspecified) ?
JMJD2A Tudor: -16%; L3MBTL1 block: 1%; HP1b chromo inh: 42%; G9a inh: 4%; BAZ2B block: -12%

What do the screens show for `CN1CCC(N(C)S(=O)(=O)c2ccc(NC(=O)COc3ccc(F)cc3)cc2)CC1`?
JMJD2A Tudor: -20%; L3MBTL1 block: inconclusive; HP1b chromo inh: 3%; G9a inh: 11µM*; BAZ2B block: inconclusive

Results for Oc1oc(-c2ccccc2)nc1C=Nc1ccccc1 ?
JMJD2A Tudor: 89µM*; L3MBTL1 block: -14%; HP1b chromo inh: 7%; G9a inh: inconclusive; BAZ2B block: -12%

What do the screens show for `CN1CCc2cc3c(c4c2[C@H]1[C@H](O)c1ccccc1-4)OCO3`?
JMJD2A Tudor: -25%; L3MBTL1 block: -3%; HP1b chromo inh: 17%; G9a inh: 50µM*; BAZ2B block: -32%

How did CC(NC(=O)c1ccc(OC2CCN(Cc3ccccn3)CC2)cc1)c1nccs1 (stereo unspecified) do in these assays?
JMJD2A Tudor: -21%; HP1b chromo inh: 28%; G9a inh: 31%; BAZ2B block: inconclusive

Results for CC(CN1CCN(C)CC1)OC(=O)c1ccc(Cl)cc1 (stereo unspecified) ?
JMJD2A Tudor: inconclusive; L3MBTL1 block: 1%; HP1b chromo inh: 28%; G9a inh: inconclusive; BAZ2B block: -6%

What do the screens show for `CCS(=O)(=O)N1CCN(C(C)CCc2ccccc2)CC1` (stereo unspecified)?
JMJD2A Tudor: 8.9µM*; L3MBTL1 block: 7%; HP1b chromo inh: inconclusive; G9a inh: inconclusive; BAZ2B block: inconclusive

Results for CN1CCN(c2ccc(NC(=O)c3ccc(Oc4ccccc4)cc3)cc2)CC1 ?
JMJD2A Tudor: inconclusive; HP1b chromo inh: -38%; G9a inh: 50µM*; BAZ2B block: inconclusive

How did COc1cccc(CN2CCN(S(=O)(=O)c3ccccc3)CC2)c1OC do in these assays?
JMJD2A Tudor: 28µM*; HP1b chromo inh: inconclusive

How did CC(=O)c1[nH]c(C)c(C(=O)NCc2ccc(Cl)cc2)c1C do in these assays?
JMJD2A Tudor: 5%; HP1b chromo inh: 65%; G9a inh: 3%[59 µM]; BAZ2B block: -3%

What do the screens show for `Cc1ccc(NC(=O)CSc2nc(=O)n(CCCN(C)C)c3c2CCC3)cc1F`?
JMJD2A Tudor: -12%; HP1b chromo inh: 0%; G9a inh: -3%[59 µM]; BAZ2B block: -13%

How did Cc1ccc(S(=O)(=O)n2nnc3ccccc32)c(C)c1C do in these assays?
JMJD2A Tudor: -33%; L3MBTL1 block: -5%; HP1b chromo inh: 60%; G9a inh: 50µM*; BAZ2B block: inconclusive

What do the screens show for `Cn1c2ccccc2c2cc(/C=N/NC(=O)c3cc(O)cc(O)c3)ccc21`?
JMJD2A Tudor: 56µM*; HP1b chromo inh: inconclusive; G9a inh: 50µM*; BAZ2B block: 35µM*

What do the screens show for `CCc1nc(N2CCN(C(=O)CCl)CC2)c2c3c(sc2n1)CC(C)CC3` (stereo unspecified)?
JMJD2A Tudor: -29%; L3MBTL1 block: -3%; HP1b chromo inh: 17%; G9a inh: 79µM*; BAZ2B block: -25%

What do the screens show for `Cc1ccc(NC(=O)Cn2c(=O)n(CCc3ccccc3)c(=O)c3c4c(sc32)CCCC4)cc1C`?
JMJD2A Tudor: -18%; HP1b chromo inh: 4%; G9a inh: 10%[59 µM]; BAZ2B block: -2%

Screening results deposited in PubChem by National Center for Advancing Translational Sciences (NCATS).
